Source: PubChem BioAssay (NCATS)
Inconclusive results are not listed. The source made the active and inactive calls. Calls follow the shape of the full dose curve. Residues, ends and D or L forms follow the SMILES beside them.

biological target: Peroxisome proliferator-activated receptor delta (Homo sapiens) (UniProt Q03181); experiment: qHTS assay for small molecule agonists of peroxisome proliferator-activated receptor delta signaling (AID 588534); settings: HEK293T PPARdelta-UAS-bla, beta-lactamase ratio, 18 h; series mostly up to 76.7 µM
Summary of the method: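 Agonist-mode qHTS; reporter cells, 5 hrs 37 C pre-incubation; compound titration, 18 hrs 37 C; CCF4 dye, 2 hrs RT; fluorescence read. EC50/efficacy via Hill fit.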

Peroxisome proliferator-activated receptor delta (Homo sapiens), sequence (Q03181 whole entry, looked up): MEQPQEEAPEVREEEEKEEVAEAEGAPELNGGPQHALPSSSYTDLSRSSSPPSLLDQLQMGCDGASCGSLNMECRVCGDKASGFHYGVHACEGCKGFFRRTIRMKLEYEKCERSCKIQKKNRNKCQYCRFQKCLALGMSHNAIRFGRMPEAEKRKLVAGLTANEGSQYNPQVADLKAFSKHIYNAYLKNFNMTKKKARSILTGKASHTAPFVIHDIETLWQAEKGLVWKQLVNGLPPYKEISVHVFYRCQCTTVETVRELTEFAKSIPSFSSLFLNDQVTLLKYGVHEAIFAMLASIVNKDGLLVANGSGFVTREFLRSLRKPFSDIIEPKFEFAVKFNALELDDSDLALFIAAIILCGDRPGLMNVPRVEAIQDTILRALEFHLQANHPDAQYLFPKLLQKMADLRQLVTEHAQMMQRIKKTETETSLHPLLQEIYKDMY

SMILES	outcome
O=C(OOC(=O)c1ccccc1)c1ccccc1	inactive
CC1CC(OC(=O)c2ccccc2O)CC(C)(C)C1 (stereo not given)	inactive
CC(=O)OCC(COC(C)=O)OC(C)=O	inactive
Cc1ccc(C(C)C)c(O)c1	inactive
O=C1c2ccccc2C(=O)c2ccccc21	inactive
O=C1c2c(O)cccc2Cc2cccc(O)c21	inactive
NNC(=O)c1ccncc1	inactive
O=c1[nH]cnc2[nH]ncc12	inactive
COc1cc(OC)c(C(=O)CCCN2CCCC2)c(OC)c1	inactive
Oc1cccc(O)c1	inactive
CCCCC(CC)COC(=O)c1ccccc1O (stereo not given)	inactive
CC(C)(C)CC(C)(C)c1ccc(O)c(-n2nc3ccccc3n2)c1	inactive
CC(=O)NS(=O)(=O)c1ccc(N)cc1	inactive
Cc1cc(C)nc(NS(=O)(=O)c2ccc(N)cc2)n1	inactive
CC(O)CN(CCN(CC(C)O)CC(C)O)CC(C)O (stereo not given)	inactive
Oc1ccc(Cl)cc1	inactive
COC(=O)[C@H](Cc1ccccc1)NC(=O)[C@@H](N)CC(=O)O (H-Asp-Phe-OMe)	inactive
Cc1c(C(=O)NCCO)[n+](=O)c2ccccc2n1[O-]	inactive

SMILES	outcome
Nc1nc(Cl)nc2c1ncn2[C@H]1C[C@H](O)[C@@H](CO)O1	inactive
CC(C)Cc1ccc(C(C)C(=O)O)cc1 (stereo not given)	inactive
CCCCOC(=O)CC(CC(=O)OCCCC)(OC(C)=O)C(=O)OCCCC	inactive
CN=C(NC#N)NCCSCc1nc[nH]c1C	inactive
O=C(OCc1ccccc1)c1ccccc1	inactive
O=C(O)CCCCC1CCSS1 (stereo not given)	inactive
CCc1cc(C(N)=S)ccn1	inactive
NC(=O)c1cnccn1	inactive
O=C(c1ccccc1)C(O)c1ccccc1 (stereo not given)	inactive
CC(=O)c1ccc(S(=O)(=O)NC(=O)NC2CCCCC2)cc1	inactive
O=C(N[C@H](CO)[C@H](O)c1ccc([N+](=O)[O-])cc1)C(Cl)Cl	inactive
Nc1ccc(S(N)(=O)=O)cc1	inactive
O=C(O)c1cc(=O)[nH]c(=O)[nH]1	inactive
COc1ccc(C(=O)c2ccccc2)c(O)c1	inactive
O=C(O)Cc1cccc2ccccc12	inactive
c1ccc2sc(SSc3nc4ccccc4s3)nc2c1	inactive
CC12CCC(CC1)C(C)(C)O2	inactive
